# Source: PubChem
# HP1b binding inh: HP1-beta chromodomain-methylated histone interaction inhibition; P83916; AlphaScreen HP1-beta / biotin-H3K9me3 peptide binding; AID 540317; 390,000 tested, 0.56% active; Potency, µM (doses to about 114 µM), most hits filed as inhibitors; further: nearly all actives have a fitted effect of over 70% in size
#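 AlphaScreen: HP1-beta (50 nM) preformed 30 min with biotin-H3(1-18)K9me3 peptide (50 nM) in PBS pH 7.4, 0.01% Tween-20. Compound added for 30 min at RT, then streptavidin donor/nickel chelate acceptor beads (10 ug/mL) for 30 min.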
# G9a block: G9a (human) methyltransferase inhibition; Q96KQ7; G9a H3K9 monomethylation, AlphaScreen, 2 h; Potency, µM (series often up to 102 µM), most hits filed as inhibitors; 350,000 tested, 8.8% active; AID 504332; further: nearly all actives have a fitted effect of over 75% in size
#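 G9a (20 nM) preincubated 15 min RT with compounds, then 500 nM biotinylated H3K9 peptide and 20 uM SAM added; 2 h RT reaction. Monomethyl-H3K9 product detected by AlphaScreen with anti-H3K9me1 antibody, streptavidin donor and anti-rabbit IgG acceptor beads.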
# Sfp inh: Sfp phosphopantetheinyl transferase inhibition | Q9F4F7 | Biochemical Sfp PPTase activity, qHTS | Potency, µM, usual class: inhibitors | 310,000 tested, 3.5% active;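 further: the enzyme is Sfp with the accession as filed and its product quenches rhodamine fluorescence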
#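 After 15 min at room temperature with compound, 15 nM Sfp received 5 uM rhodamine-CoA plus 12.5 uM BHQ-2-ybbR (50 mM Hepes pH 7.6, 10 mM MgCl2). Rate came from the fluorescence difference over 30 min, ex 525/em 598 nm.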
# JMJD2A Tudor inh: JMJD2A Tudor domain (human) inhibition. Potency, µM (series often up to 114 µM), hits mostly inhibitors. AlphaScreen JMJD2A-Tudor / H3K4me3 peptide binding. 390,000 tested, 4.4% active. O75164; further: nearly all actives have a fitted effect of over 50% in size
# Target sequence (O75164 whole entry, looked up, the tested form may be a part): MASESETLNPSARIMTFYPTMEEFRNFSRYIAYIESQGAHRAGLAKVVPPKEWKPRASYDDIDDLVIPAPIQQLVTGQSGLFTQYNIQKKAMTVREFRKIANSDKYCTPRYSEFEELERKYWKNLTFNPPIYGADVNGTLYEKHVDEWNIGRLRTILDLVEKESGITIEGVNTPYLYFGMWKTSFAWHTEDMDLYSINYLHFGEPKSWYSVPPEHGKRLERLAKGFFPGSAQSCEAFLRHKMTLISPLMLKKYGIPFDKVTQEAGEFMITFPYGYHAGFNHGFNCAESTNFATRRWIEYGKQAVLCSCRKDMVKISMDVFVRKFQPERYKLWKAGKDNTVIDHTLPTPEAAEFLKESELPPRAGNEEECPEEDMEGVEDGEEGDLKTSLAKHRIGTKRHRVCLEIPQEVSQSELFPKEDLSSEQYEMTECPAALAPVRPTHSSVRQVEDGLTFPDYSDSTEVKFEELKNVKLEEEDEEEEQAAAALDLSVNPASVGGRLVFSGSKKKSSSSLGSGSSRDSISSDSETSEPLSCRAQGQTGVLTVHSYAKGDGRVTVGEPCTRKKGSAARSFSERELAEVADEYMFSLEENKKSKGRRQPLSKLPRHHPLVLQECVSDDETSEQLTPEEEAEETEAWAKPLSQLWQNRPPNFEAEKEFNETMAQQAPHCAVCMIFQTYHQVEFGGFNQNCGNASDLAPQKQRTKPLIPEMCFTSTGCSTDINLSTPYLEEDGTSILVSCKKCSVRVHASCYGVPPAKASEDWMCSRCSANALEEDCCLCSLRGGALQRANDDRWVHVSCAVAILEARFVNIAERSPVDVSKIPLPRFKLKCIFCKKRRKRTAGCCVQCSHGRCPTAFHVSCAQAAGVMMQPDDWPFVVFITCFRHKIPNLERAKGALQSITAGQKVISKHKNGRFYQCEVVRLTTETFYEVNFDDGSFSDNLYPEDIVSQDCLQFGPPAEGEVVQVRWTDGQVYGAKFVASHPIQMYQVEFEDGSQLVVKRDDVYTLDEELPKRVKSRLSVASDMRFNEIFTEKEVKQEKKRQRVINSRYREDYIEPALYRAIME
# L3MBTL1 inh: inhibitors of human L3MBTL1; Q9Y468; AlphaScreen L3MBTL1–H3K9me1 peptide binding; Potency, µM (top dose mostly 57.1 µM), actives largely listed as inhibitors; 230,000 tested, 0.66% active; further: nearly all actives have a fitted effect of over 60% in size
#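 First, the protein-peptide complex forms for 30 min at room temperature (L3MBTL1 50 nM, biotinylated H3K9me1 peptide 75 nM). Next, compounds are pin-transferred and incubated 30 min. Finally, AlphaScreen beads are added and read after 30 min.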
# BAZ2B block: inhibitors of human BAZ2B bromodomain; Q9UIF8; AlphaScreen BAZ2B-H3K14Ac peptide displacement; Potency, µM (titrated, usually from 114 µM), hits mostly inhibitors; 360,000 tested, 4.4% active; AID 504333; further: nearly all actives have a fitted effect of over 60% in size
#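 Inhibition is scored as reduced AlphaScreen emission. The BAZ2B/b-H3(5-23)K14Ac complex (50 nM each) in PBS pH 7.4, 0.01% Tween-20 meets compound (up to 110 uM) for 30 min at RT before bead addition.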
# Numbers stand for hits; i = inactive; ? = inconclusive; nt = no result given; ! = not active in a repeat; [ ] = remark or other dose. An excerpt weighted towards active compounds, which were near 12% of everything screened. The call rests on the fitted dose curve; in most records, active means well fitted curve in the direction sought with a large enough effect; inconclusive means small, poorly fitted or top-dose-only effect, or another doubt; inactive means no such curve, though single readings can be large; an effect the other way counts as inactive or inconclusive.
SMILES,HP1b binding inh,G9a block,Sfp inh,JMJD2A Tudor inh,L3MBTL1 inh,BAZ2B block
CC1=CN2C(=N)/C(=C/c3ccco3)C(=O)N=C2S1,i,i,i,i,i,i
Cc1nnsc1C(=O)NC1CCCc2c1cnn2-c1ccc(C(C)(C)C)cc1 (stereo not drawn),i,i,i,i,nt,i
C/C(=N/NC(=O)c1cnccn1)c1cccs1,i,i,i,25µM,i,?
Cc1nc(-c2ccc(S(=O)(=O)N3CCN(C4c5ccccc5-c5ccccc54)CC3)s2)cs1,?,56.2µM,i,i,nt,i
COC(=O)c1sccc1NS(=O)(=O)c1ccccc1,i,i,i,i,nt,i
COc1ccc2c(c1)c(=O)oc1cc3oc(C)c(C)c3cc12,nt,?,i,nt,nt,56.2µM
O=C(NCC1CCCCC1)c1cccc([N+](=O)[O-])c1,i,nt,i,i,i,?
Cc1cccc2cc(/C=N/Nc3ccc(C(=O)O)cc3)c(Cl)nc12,i,nt,i,?,nt,50µM
O=C(NCCc1ccccc1)c1ccc2c(c1)N(Cc1ccc(Cl)cc1)C(=O)CS2,i,i,nt,i,nt,i
O=C(O)Cn1ccc2cc(S(=O)(=O)N3CCCCCC3)ccc21,i,i,i,i,nt,i
Cn1c(C(=O)Nc2ccc3c(c2)OCCO3)cc2sccc21,i,50µM,i,?,i,?
CCC(C)NCCCOc1cc(Cl)ccc1Cl (stereo not drawn),?,7.9µM,?,2.5µM,nt,50µM
O=C(CSc1n[nH]c(-c2ccncc2)n1)NC1CCS(=O)(=O)C1 (stereo not drawn),i,?,?,89µM,i,i
Cn1c2cc(C#N)sc2c2cnn(Cc3ccccc3F)c(=O)c21,nt,nt,nt,i,nt,nt
Cc1noc(/C=C/c2ccco2)c1S(=O)(=O)N1CCC(C(=O)N(C)Cc2ccccc2)CC1,i,?,44.7µM,i,i,i
CCCc1c(O)nc(SCCN(CC)CC)n(C(=O)c2ccccc2)c1=O,i,79µM,i,i,i,i
O=C(Nc1cccc([N+](=O)[O-])c1)Nc1ccc2c(c1)CCC2,i,i,i,i,nt,i
O=C(c1ccco1)N1CCN(CC2CC3C=CC2C3)CC1 (stereo not drawn),i,?,i,1.4µM,i,50µM
O=C(c1ccc(-n2cccn2)cc1)N1CCc2c([nH]c3ccccc23)C1c1ccccn1 (stereo not drawn),i,?,i,?,i,?
CCOc1ccc(S(=O)(=O)N/N=C2/CC(c3ccccc3)Oc3ccccc32)cc1 (stereo not drawn),i,7.9µM,i,i,nt,i
O=C1OC/C(=C(/O)c2ccc(Cl)cc2)C1=O,i,40µM,i,i,i,i
CCN(CC)c1ccc(N=C2C(=O)Nc3ccccc32)cc1,?,6.31µM,?,15.8µM,nt,11.2µM
COc1cccc(CNC(=O)CCC2CCCN(C(=O)c3cc(C)on3)C2)c1 (stereo not drawn),i,i,i,i,i,i
CCOC(=O)c1ccc(NC(=O)NNS(=O)(=O)c2cc(OC)ccc2OC)cc1,i,70.8µM,i,i,nt,i
Cc1cc(C(=O)NNc2c(Cl)cccc2Cl)no1,i,28µM,i,i,i,i
SMILES,HP1b binding inh,G9a block,Sfp inh,JMJD2A Tudor inh,L3MBTL1 inh,BAZ2B block
Cc1ccc(S(=O)(=O)n2nc(C)c(S(=O)(=O)N3CCOCC3)c2C)cc1,i,35µM,i,?,nt,?
CCOc1cc(N2CCOCC2)c(OCC)cc1NC(=O)c1c(C)noc1C,i,16µM,nt,i,i,i
CCN(CC)CCNC(=O)c1cc2ccccc2nc1Cl,i,?,i,35µM,nt,79µM
Cc1cc(C)c(C(=O)COc2cccnc2[N+](=O)[O-])cc1C,i,7.1µM,56µM,56µM,nt,50µM
O=C(COC(=O)Cc1c(F)cccc1Cl)NC1CCS(=O)(=O)C1 (stereo not drawn),i,i,nt,i,i,i
O=c1[nH]c2ccccc2nc1C(Cl)c1ccccc1 (stereo not drawn),nt,?,i,nt,nt,56µM
O=C(Nc1nccs1)C1CC(=O)N(CCc2ccc(F)cc2)C1 (stereo not drawn),i,?,i,i,nt,i
NC(=O)Nc1cccc2ccccc12,i,i,i,i,i,i
CCn1cc(C(=O)Nc2ccccc2C(=O)OC)cn1,i,nt,nt,i,nt,nt
O=c1[nH]c(=S)[nH]c2sc3c(c12)CCCCCC3,i,2.24µM,i,?,i,i
Cc1c(C(=O)N2CCOCC2)c(S(=O)(=O)Nc2ccc(Br)cc2F)c(C)n1C,i,i,i,18µM,nt,i
Cc1ccc(S(=O)(=O)N2CCN(C(=O)CCN3C(=O)c4ccccc4C3=O)CC2)cc1C,i,79µM,i,i,i,i
Cc1ccc(C2c3c(oc4ccccc4c3=O)C(=O)N2c2nnc(C(C)C)s2)o1 (stereo not drawn),i,50.1µM,i,i,i,i
CCOc1cc(C2C(C(=O)OC)=C(C)NC3=C2C(=O)c2ccccc23)cc(Cl)c1O (stereo not drawn),i,?,nt,i,nt,?
CCC1(c2ccccc2)NC(=O)N(CC(=O)NCc2ccc(F)cc2)C1=O (stereo not drawn),i,i,i,i,nt,i
CSc1nc2c(c(=O)[nH]1)C(c1ccccc1)C1=C(CC(C)(C)CC1=O)N2 (stereo not drawn),i,i,i,i[11.4 µM],i,i
COc1cc(C2C(C(=O)OC(C)C)=C(C)Nc3[nH]c(=O)[nH]c(=O)c32)ccc1O (stereo not drawn),i,i,i,i,i,i
O=C(C1=C(O)C(=O)N(CCN2CCOCC2)C1c1ccc([N+](=O)[O-])cc1)c1cccs1 (stereo not drawn),i,?,i,45µM,nt,i
CCC(CC)C(=O)Nc1cccc(C(=O)NCc2ccco2)c1,i,?,i,?,?,56µM
CC[C@H]1C2=C3C(CC[C@H]4C(OCc5ccc(F)cc5C(F)(F)F)OC[C@](C)([C@@H]34)N(C(=O)OC(C)(C)C)C2)C(COC(C)=O)C1COC(C)=O (stereo partly drawn),nt,nt,i,nt,nt,nt
Cc1ccc(/C=N/NC(=O)c2csc(C)c2)o1,i,?,i,i,i,i
CCC1(c2ccc(O)cc2)NC(=O)NC1=O (stereo not drawn),nt,nt,i,nt,nt,nt
COc1ccc(NC(=O)CSc2nnc(-c3ccc(OC)cc3)s2)cc1,i,i,nt,i,nt,i
CCc1nc2ccccc2c(=O)n1NC(=O)c1c(O)c2ccccc2[nH]c1=O,i,i,i,79µM,i,?
O=C(NC(Cc1c[nH]c2ccccc12)C(=O)O)c1ccc(Br)cc1 (stereo not drawn),i,i,i,i,i,?
SMILES,HP1b binding inh,G9a block,Sfp inh,JMJD2A Tudor inh,L3MBTL1 inh,BAZ2B block
Cc1occc1C(=O)Nc1c(F)c(F)c(F)c(F)c1F,i,14µM,i,i[11.4 µM],nt,i
O=C(COC(=O)CCNS(=O)(=O)c1ccccc1)NC1CC1,i,nt,nt,i,i,nt
Cc1ccc2oc(=O)c(/C=C(\O)c3sc(C)nc3C)nc2c1,i,?,i,?,i,i
NC(=S)N/N=C/c1cc([N+](=O)[O-])ccc1Cl,i,i,i,i,i,i
COC(=O)c1ccc(-n2nnnc2SC)cc1,i,10µM,?,i,i,i
O=C(c1ccccc1)C(Sc1ncn[nH]1)c1ccccc1 (stereo not drawn),i,5.62µM,79.4µM,79.4µM,i,i
CN(CC(=O)NC(=O)NCc1ccco1)Cc1nc2ccccc2c(=O)[nH]1,i,i,89µM,i,?,i
